Laboratory results as given in PubChem BioAssay (EPA / NIEHS).
Active and inactive are the calls of the source. Rule for the calls: active = hit-call score of the fitted dose curve at least 0.9, where 1 is the maximum; inactive = score below 0.9.

What was measured:
[1] = molecular target: Transcription factor E2F1 (Homo sapiens) (UniProt Q01094); assay: ATG_E2F_CIS: Attagene CIS-FACTORIAL HepG2 Assay for human E2F Transcription Factor 1 (AID 2282935); conditions: HepG2 Attagene cis-reporter, E2F reporter RNA transcripts; actives raise or lower the signal
Outline: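 Transient MRTU transfection of HepG2; 24 h compound exposure; RNA → oligo(dT) RT → PCR → FAM label → HpaI cut → CE fluorescence. Gain/loss of signal fit against DMSO.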

[2] = ATG_E_Box_CIS: Attagene CIS-FACTORIAL HepG2 Assay for human Enhancer Box (E-box) (AID 2282936); conditions: HepG2 E-box cis-reporter transcription, actives raise or lower the signal
Outline: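 Transiently transfected HepG2, endogenous TF-driven reporters, 24 h dosing. Readout: RT-PCR plus capillary electrophoresis of fluorescent reporter fragments. Gain or loss of signal fitted bidirectionally against DMSO baseline.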

[3] = ATG_M_61_CIS: Attagene CIS-FACTORIAL HepG2 Assay for M61 Transcription Factor (Internal Marker) (AID 2282937); conditions: HepG2 Attagene CIS-FACTORIAL M61 internal marker reporter; actives raise or lower the signal
Outline: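 Human liver HepG2, transient MRTU transfection (cis promoter elements), 24 h compound. Total RNA → oligo(dT) RT → PCR → FAM label → HpaI → CE. Internal background marker; bidirectional fitting, DMSO = baseline.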

[4] = ATG_EGR_CIS: Attagene CIS-FACTORIAL HepG2 Assay for human Early Growth Response 1 (EGR1) (AID 2282938); conditions: HepG2 Attagene CIS-FACTORIAL EGR reporter mRNA; actives raise or lower the signal
Outline: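 Transient transfection of human HepG2 with multiple cis-regulated reporter units, chemical exposure 24 h, total RNA isolated. Reverse transcription, PCR, fluorescent labelling and capillary electrophoresis quantify reporter transcripts; activity fitted bidirectionally against DMSO.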

[5] = ATG_M_19_CIS: Attagene CIS-FACTORIAL HepG2 Assay for M19 Transcription Factor (Internal Marker) (AID 2282939); conditions: HepG2 Attagene CIS-FACTORIAL M19 internal marker reporter; actives raise or lower the signal
Outline: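 HepG2, MRTU transient transfection, 24 h dosing. Total RNA → RT-PCR → 6-FAM primer extension → HpaI digest → CE fluorescence. Bidirectional curve fit, DMSO negative control.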

[6] = ATG_ERE_CIS: Attagene CIS-FACTORIAL HepG2 Assay for Estrogen Response Element (ERE) (AID 2282940); conditions: HepG2 ERE cis-reporter, Attagene RNA transcript; actives raise or lower the signal
Outline: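 After a 24 h chemical treatment, RNA from reporter-transfected HepG2 cells is reverse-transcribed, PCR-amplified and fluorescently labelled. Fragments separated by capillary electrophoresis give reporter signal; DMSO serves as negative control.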

[7] = ATG_Ets_CIS: Attagene CIS-FACTORIAL HepG2 Assay for human Erythroblast Transformation Specific (ETS) (AID 2282941); conditions: HepG2 ETS cis-reporter transcription, actives raise or lower the signal
Outline: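 RT-PCR/capillary electrophoresis fluorescence read-out of reporter mRNA; HepG2 transient multi-reporter transfection; 24 h compound exposure; gain or loss of signal fitted bidirectionally relative to DMSO.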

[8] = molecular target: Hepatocyte nuclear factor 3-beta (Homo sapiens) (UniProt Q9Y261); assay: ATG_FoxA2_CIS: Attagene CIS-FACTORIAL HepG2 Assay for human Forkhead box A2 (FOXA2) (AID 2282942); conditions: HepG2 cis-reporter transcription factor activity, 24 h; actives raise or lower the signal
Outline: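 Transient MRTU transfection of HepG2 liver cells; 24 h treatment; total RNA → oligo(dT) RT → PCR → FAM primer extension → HpaI cut → CE. Bidirectional fit vs DMSO.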

[9] = ATG_FoxO_CIS: Attagene CIS-FACTORIAL HepG2 Assay for human Forkhead box O (FoxO) (AID 2282943); conditions: HepG2 Attagene cis-reporter, FoxO element, mRNA; actives raise or lower the signal
Outline: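 HepG2 cells transiently transfected with cis-element-driven reporter units report endogenous FoxO activity. After 24 h chemical exposure, reporter mRNA quantified by RT-PCR, fluorescent labeling, HpaI digestion and capillary electrophoresis; bidirectional fit versus DMSO.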

[10] = ATG_GATA_CIS: Attagene CIS-FACTORIAL HepG2 Assay for human GATA Binding Protein (AID 2282944); conditions: HepG2 GATA cis-element reporter, Attagene multiplex mRNA; actives raise or lower the signal
Outline: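 Cells: HepG2, transiently transfected with cis-regulated reporter transcription units. Exposure: 24 h. Detection: RT-PCR plus capillary electrophoresis of FAM-labeled fragments. Analysis: bidirectional, DMSO as baseline.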

[11] = ATG_GLI_CIS: Attagene CIS-FACTORIAL HepG2 Assay for human Zinc Finger Protein GLI1 (AID 2282945); conditions: HepG2, Attagene cis-factorial reporter mRNA, GLI element; actives raise or lower the signal
Outline: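 Transiently transfected HepG2 cells report endogenous transcription factor activity via cis-element-driven reporter units. After 24 h compound exposure, reporter mRNA was measured by RT-PCR with capillary electrophoresis; bidirectional fitting against DMSO baseline.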

[12] = molecular target: Bile acid receptor (Homo sapiens) (UniProt Q96RI1); assay: ATG_IR1_CIS: Attagene CIS-FACTORIAL HepG2 Assay for human Nuclear Receptor Subfamily 1 Group H Member 4 (NR1H4), IR1 submotif (AID 2282946); conditions: IR1 reporter transcription, actives raise or lower the signal
Outline: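 Fluorescence of capillary-separated, HpaI-digested RT-PCR reporter products gave IR1-element mRNA induction in HepG2 cells 24 h after dosing. Endogenous transcription factors drove the cis-regulated reporters; activity was fitted bidirectionally against DMSO.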

[13] = ATG_ISRE_CIS: Attagene CIS-FACTORIAL HepG2 Assay for human Interferon Regulatory Factor 1 (IRF1) binding to an Interferon-Stimulated Response Element (ISRE) (AID 2282948); conditions: HepG2 ISRE cis-reporter (Attagene), mRNA transcription readout; actives raise or lower the signal
Outline: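 Read-out: fluorescent RT-PCR products resolved by capillary electrophoresis, reporting endogenous transcription factor activity via ISRE-driven reporter mRNA in transfected HepG2 cells dosed for 24 h; gain or loss fitted relative to DMSO.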

[14] = ATG_M_32_CIS: Attagene CIS-FACTORIAL HepG2 Assay for M32 Transcription Factor (Internal Marker) (AID 2282949); conditions: HepG2 Attagene cis-factorial M32 reporter, mRNA; actives raise or lower the signal;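 note: background control marker of the multiplexed CIS panel rather than a real target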
Outline: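 Using DMSO as baseline, bidirectional curve fits were applied to reporter mRNA signals. These came from transiently transfected HepG2 cells exposed for 24 h, with RNA analysed by RT-PCR, FAM primer extension, HpaI digestion and CE.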

[15] = ATG_M_06_CIS: Attagene CIS-FACTORIAL HepG2 Assay for M06 Transcription Factor (Internal Marker) (AID 2282950); conditions: HepG2 Attagene CIS-FACTORIAL M06 internal marker reporter; actives raise or lower the signal
Outline: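 Measured 24 h post-dosing in transiently transfected HepG2 cells, this internal-marker endpoint reports reporter mRNA via RT-PCR with fluorescent primer extension and capillary electrophoresis. DMSO served as negative control and baseline for bidirectional fitting.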

[16] = molecular target: Hypoxia-inducible factor 1-alpha (Homo sapiens) (UniProt Q16665); assay: ATG_HIF1a_CIS: Attagene CIS-FACTORIAL HepG2 Assay for human Hypoxia Inducible Factor 1 (HIF1A) (AID 2282951); conditions: HepG2 Attagene cis-factorial HIF1a reporter transcription; actives raise or lower the signal
Outline: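 Transient MRTU transfection of human HepG2 liver cells, 24 h compound treatment, then total RNA isolation, oligo(dT) reverse transcription, PCR amplification, fluorescent labelling and capillary electrophoresis of reporter fragments. Gain or loss relative to DMSO.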

[17] = molecular target: Hepatocyte nuclear factor 6 (Homo sapiens) (UniProt Q9UBC0); assay: ATG_HNF6_CIS: Attagene CIS-FACTORIAL HepG2 Assay for human Hepatocyte Nuclear Factor 6 (HNF6) (AID 2282952); conditions: HepG2 Attagene cis-factorial HNF6 reporter transcription; actives raise or lower the signal
Outline: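 Readout: fluorescent reporter-transcript fragments resolved by capillary electrophoresis after RT-PCR, reflecting endogenous factor activity in transfected HepG2. Exposure 24 h. Gain or loss of signal fitted bidirectionally against DMSO.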

[18] = molecular target: Heat shock factor protein 1 (Homo sapiens) (UniProt Q00613); assay: ATG_HSE_CIS: Attagene CIS-FACTORIAL HepG2 Assay for human Heat Shock Transcription Factor 1 (HSE) (AID 2282953); conditions: HepG2 HSE cis-reporter, Attagene RNA transcription; actives raise or lower the signal
Outline: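 Reporter mRNA induction in HepG2 is measured 24 h after dosing, using transiently transfected multiplexed cis-regulated reporter units. Signal comes from capillary electrophoresis of labelled RT-PCR products, with DMSO as negative control.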

[19] = ATG_MRE_CIS: Attagene CIS-FACTORIAL HepG2 Assay for human Metal Responsive Element (MRE) (AID 2282954); conditions: HepG2 MRE cis-reporter transcription, Attagene multiplex; actives raise or lower the signal
Outline: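 RT-PCR/capillary electrophoresis readout of reporter mRNA, 24 h post-dosing, in HepG2 cells transfected with multiplexed cis-regulated reporter constructs. Gain or loss of signal fitted bidirectionally against DMSO baseline.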

[20] = ATG_GRE_CIS: Attagene CIS-FACTORIAL HepG2 Assay for human Glucocorticoid Response Elements (GRE) (AID 2282947); conditions: HepG2 GRE cis-reporter, Attagene multiplex mRNA; actives raise or lower the signal
Outline: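 Read-out: fluorescent reporter-transcript fragments separated by capillary electrophoresis after RT-PCR. Transiently transfected HepG2 cells carrying cis-element-driven reporter units were dosed for 24 h; gain or loss of signal fitted against DMSO control.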

Measured: outcome

Chain of Hepatocyte nuclear factor 3-beta (Homo sapiens) (Q9Y261 whole entry, looked up): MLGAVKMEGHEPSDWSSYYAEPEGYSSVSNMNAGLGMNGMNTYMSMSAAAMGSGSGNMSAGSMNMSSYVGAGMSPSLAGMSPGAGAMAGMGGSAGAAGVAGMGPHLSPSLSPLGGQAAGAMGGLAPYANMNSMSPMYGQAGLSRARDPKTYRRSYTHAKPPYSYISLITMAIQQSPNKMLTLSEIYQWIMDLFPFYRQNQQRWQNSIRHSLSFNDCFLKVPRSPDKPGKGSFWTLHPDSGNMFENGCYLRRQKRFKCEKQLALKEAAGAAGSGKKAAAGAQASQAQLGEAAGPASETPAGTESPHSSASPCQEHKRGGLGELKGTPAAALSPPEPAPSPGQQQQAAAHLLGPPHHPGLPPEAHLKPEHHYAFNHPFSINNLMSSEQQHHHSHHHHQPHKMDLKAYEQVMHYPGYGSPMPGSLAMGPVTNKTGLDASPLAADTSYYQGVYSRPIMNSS
Chain of Transcription factor E2F1 (Homo sapiens) (Q01094 whole entry, looked up): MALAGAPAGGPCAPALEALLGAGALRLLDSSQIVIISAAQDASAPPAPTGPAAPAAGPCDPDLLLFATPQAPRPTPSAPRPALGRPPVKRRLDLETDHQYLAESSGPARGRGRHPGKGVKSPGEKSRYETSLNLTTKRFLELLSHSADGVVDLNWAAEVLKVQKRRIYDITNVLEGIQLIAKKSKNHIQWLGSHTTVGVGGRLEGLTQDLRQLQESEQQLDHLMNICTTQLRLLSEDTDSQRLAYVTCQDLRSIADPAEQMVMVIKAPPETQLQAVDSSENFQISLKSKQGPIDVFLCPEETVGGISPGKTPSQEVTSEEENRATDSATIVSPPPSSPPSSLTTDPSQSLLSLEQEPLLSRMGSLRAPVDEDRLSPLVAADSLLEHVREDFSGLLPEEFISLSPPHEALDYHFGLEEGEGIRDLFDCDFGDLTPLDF
Chain of Hypoxia-inducible factor 1-alpha (Homo sapiens) (Q16665 whole entry, looked up, the tested form may be a part): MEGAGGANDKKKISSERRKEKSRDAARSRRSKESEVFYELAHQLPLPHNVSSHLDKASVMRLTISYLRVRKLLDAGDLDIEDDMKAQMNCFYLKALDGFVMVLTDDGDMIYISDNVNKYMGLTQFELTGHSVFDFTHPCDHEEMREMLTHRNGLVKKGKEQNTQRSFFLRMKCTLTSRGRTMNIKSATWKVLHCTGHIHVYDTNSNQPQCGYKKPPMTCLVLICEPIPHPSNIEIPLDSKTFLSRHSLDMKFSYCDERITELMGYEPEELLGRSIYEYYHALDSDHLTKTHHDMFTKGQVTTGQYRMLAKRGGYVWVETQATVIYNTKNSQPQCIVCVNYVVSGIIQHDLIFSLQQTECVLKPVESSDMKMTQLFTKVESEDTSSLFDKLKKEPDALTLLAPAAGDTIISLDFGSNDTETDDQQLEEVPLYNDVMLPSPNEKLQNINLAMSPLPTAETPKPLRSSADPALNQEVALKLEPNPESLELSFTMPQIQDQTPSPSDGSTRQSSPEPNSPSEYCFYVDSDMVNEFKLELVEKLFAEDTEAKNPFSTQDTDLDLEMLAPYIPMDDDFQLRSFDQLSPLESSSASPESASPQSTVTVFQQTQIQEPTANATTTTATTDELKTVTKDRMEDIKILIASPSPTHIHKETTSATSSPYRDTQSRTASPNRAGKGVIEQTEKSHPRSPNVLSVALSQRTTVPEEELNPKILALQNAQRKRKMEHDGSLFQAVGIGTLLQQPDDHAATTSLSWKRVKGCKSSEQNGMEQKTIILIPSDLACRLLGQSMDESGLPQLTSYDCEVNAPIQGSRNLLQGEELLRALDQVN
Chain of Hepatocyte nuclear factor 6 (Homo sapiens) (Q9UBC0 whole entry, looked up, the tested form may be a part): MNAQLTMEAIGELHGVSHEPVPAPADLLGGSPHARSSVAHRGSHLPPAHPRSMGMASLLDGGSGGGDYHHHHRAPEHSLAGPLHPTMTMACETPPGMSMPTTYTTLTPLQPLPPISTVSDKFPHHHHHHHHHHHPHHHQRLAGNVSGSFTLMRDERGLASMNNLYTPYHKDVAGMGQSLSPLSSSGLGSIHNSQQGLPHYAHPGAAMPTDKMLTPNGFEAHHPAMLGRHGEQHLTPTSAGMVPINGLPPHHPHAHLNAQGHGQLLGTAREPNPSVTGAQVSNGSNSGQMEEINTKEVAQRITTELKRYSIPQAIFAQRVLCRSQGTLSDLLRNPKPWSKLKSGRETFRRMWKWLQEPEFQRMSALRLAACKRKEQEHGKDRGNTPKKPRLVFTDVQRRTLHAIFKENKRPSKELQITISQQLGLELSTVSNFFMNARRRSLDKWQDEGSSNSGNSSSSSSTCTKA
Chain of Heat shock factor protein 1 (Homo sapiens) (Q00613 whole entry, looked up): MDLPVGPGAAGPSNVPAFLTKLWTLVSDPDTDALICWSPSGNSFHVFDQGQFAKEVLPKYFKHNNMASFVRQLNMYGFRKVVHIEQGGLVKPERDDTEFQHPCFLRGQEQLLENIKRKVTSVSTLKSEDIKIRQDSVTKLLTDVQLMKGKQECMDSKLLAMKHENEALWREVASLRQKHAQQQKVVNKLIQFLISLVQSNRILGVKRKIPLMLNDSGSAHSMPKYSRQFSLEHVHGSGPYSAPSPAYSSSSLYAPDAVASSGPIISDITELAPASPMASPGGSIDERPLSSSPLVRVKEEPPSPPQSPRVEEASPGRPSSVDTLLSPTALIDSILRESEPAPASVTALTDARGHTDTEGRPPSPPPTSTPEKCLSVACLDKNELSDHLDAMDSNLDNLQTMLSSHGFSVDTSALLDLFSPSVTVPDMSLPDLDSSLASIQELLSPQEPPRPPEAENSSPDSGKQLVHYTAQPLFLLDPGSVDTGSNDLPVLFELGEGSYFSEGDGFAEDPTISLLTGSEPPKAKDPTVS
Chain of Bile acid receptor (Homo sapiens) (Q96RI1 whole entry, looked up): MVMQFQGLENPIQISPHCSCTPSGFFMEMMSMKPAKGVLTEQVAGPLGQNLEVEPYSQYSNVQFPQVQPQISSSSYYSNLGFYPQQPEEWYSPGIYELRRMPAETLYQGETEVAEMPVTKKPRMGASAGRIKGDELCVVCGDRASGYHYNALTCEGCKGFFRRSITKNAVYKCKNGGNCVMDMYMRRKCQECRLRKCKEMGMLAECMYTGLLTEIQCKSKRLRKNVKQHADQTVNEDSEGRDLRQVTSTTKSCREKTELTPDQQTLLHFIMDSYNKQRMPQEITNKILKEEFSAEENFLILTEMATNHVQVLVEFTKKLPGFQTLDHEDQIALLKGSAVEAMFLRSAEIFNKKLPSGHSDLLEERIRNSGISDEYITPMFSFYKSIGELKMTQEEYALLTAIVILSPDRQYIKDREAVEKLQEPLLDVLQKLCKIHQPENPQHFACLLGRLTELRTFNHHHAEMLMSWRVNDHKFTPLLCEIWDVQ

CC(C)c1ccc2ncccc2c1
not listed: [20]
inactive: all other assays above

CC1(C)C(=O)N(CO)C(=O)N1CO
not listed: [13] | [14]
inactive: all other assays above

C=CC(C)(O)CC/C=C(\C)CC (centres undefined)
not listed: [12]
inactive: all other assays above

CCCCOCCOCCOC(C)=O
not listed: [12]
inactive: all other assays above

Nc1ccc(C(=O)OCCCOC(=O)c2ccc(N)cc2)cc1
not listed: [13] | [16]
inactive: all other assays above

CCOB(OCC)OCC
not listed: [13] | [16]
inactive: all other assays above

CC(C)C(=O)OCCc1ccccc1
not listed: [20]
inactive: all other assays above

CCCCOCCOC(=O)COc1ccc(Cl)cc1Cl
not listed: [12]
inactive: all other assays above
